From the supplement of paper PMC8728848
Only a selection was taken, and the strongest signals are over-represented in it overall.

Assays:
Experiment in all cases: glycan array binding signal (z-score within array); higher = stronger binding
Details in all cases: glycan notation: IUPAC condensed, linker removed
[1] = target: Kdn(a2-3)Gal(b1-3)GalNAc
Method in brief: (§1)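 Glycan array data came from 3228 arrays in the Consortium for Functional Glycomics database, and only arrays with an available protein sequence were kept. Glycan names were put into IUPAC-condensed notation, and columns mapping to the same glycan were averaged. The binding signal is a within-array Z-score, averaged across arrays of one protein sequence run at different concentrations or buffers and across linkers. A negative Z-score can be read as non-binding.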

[2] = target: Man(a1-2)Man(a1-3)Man
Method in brief: as §1

[3] = target: Man(a1-2)Man(a1-3)[Man(a1-6)]Man(a1-6)[Man(a1-2)Man(a1-3)]Man(b1-4)GlcNAc(b1-4)GlcNAc
Method in brief: as §1

[4] = target: Man(a1-3)[Man(a1-6)]Man(a1-6)[Man(a1-3)]Man
Method in brief: as §1

[5] = target: Neu5Ac(a2-3)Gal(b1-3)GlcNAc
Method in brief: as §1

[6] = target: Neu5Ac(a2-3)Gal(b1-3)GlcNAc(b1-3)Gal(b1-4)GlcNAc
Method in brief: as §1

[7] = target: Neu5Ac(a2-3)Gal(b1-3)GlcNAc(b1-6)GalNAc
Method in brief: as §1

[8] = target: Neu5Ac(a2-3)Gal(b1-4)GlcNAc(b1-2)Man(a1-3)[Neu5Ac(a2-6)Gal(b1-4)GlcNAc(b1-2)Man(a1-6)]Man(b1-4)GlcNAc(b1-4)GlcNAc
Method in brief: as §1

[9] = target: Neu5Ac(a2-3)Gal(b1-4)GlcNAc(b1-2)[Neu5Ac(a2-3)Gal(b1-4)GlcNAc(b1-6)]Man(a1-6)[Neu5Ac(a2-3)Gal(b1-4)GlcNAc(b1-2)Man(a1-3)]Man(b1-4)GlcNAc(b1-4)GlcNAc
Method in brief: as §1

[10] = target: Neu5Ac(a2-3)Gal(b1-4)[Fuc(a1-3)]GlcNAc(b1-3)Gal(b1-4)[Fuc(a1-3)]GlcNAc(b1-3)Gal(b1-4)[Fuc(a1-3)]GlcNAc
Method in brief: as §1

[11] = target: Neu5Ac(a2-3)Gal(b1-4)[Fuc(a1-3)]GlcNAc(b1-3)GalNAc
Method in brief: as §1

[12] = target: Neu5Ac(a2-3)Gal(b1-4)[Fuc(a1-3)]GlcNAc(b1-6)[Neu5Ac(a2-3)Gal(b1-3)]GalNAc
Method in brief: as §1

[13] = target: Neu5Ac(a2-3)Gal6S(b1-4)GlcNAc
Method in brief: as §1

[14] = target: Neu5Ac(a2-3)GalNAc
Method in brief: as §1

[15] = target: Neu5Ac(a2-3)[GalNAc(b1-4)]Gal(b1-4)Glc
Method in brief: as §1

[16] = target: Neu5Ac(a2-6)Gal(b1-4)GlcNAc
Method in brief: as §1

[17] = target: Neu5Ac(a2-6)Gal(b1-4)GlcNAc(b1-2)Man
Method in brief: as §1

[18] = target: Neu5Ac(a2-6)Gal(b1-4)GlcNAc(b1-2)[Neu5Ac(a2-6)Gal(b1-4)GlcNAc(b1-4)]Man(a1-3)[GlcNAc(b1-4)][Neu5Ac(a2-6)Gal(b1-4)GlcNAc(b1-2)[Neu5Ac(a2-6)Gal(b1-4)GlcNAc(b1-6)]Man(a1-6)]Man(b1-4)GlcNAc(b1-4)GlcNAc
Method in brief: as §1

[19] = target: Neu5Ac(a2-6)Gal(b1-4)GlcNAc(b1-3)Gal(b1-4)GlcNAc(b1-3)[Neu5Ac(a2-6)Gal(b1-4)GlcNAc(b1-3)Gal(b1-4)GlcNAc(b1-6)]GalNAc
Method in brief: as §1

[20] = target: Neu5Ac(a2-6)Gal(b1-4)GlcNAc(b1-6)GalNAc
Method in brief: as §1

[21] = target: Neu5Ac(a2-6)Gal(b1-4)GlcNAc(b1-6)[Gal(b1-3)GlcNAc(b1-3)]Gal(b1-4)Glc
Method in brief: as §1

[22] = target: Neu5Ac(a2-6)GlcNAc(b1-4)GlcNAc
Method in brief: as §1

[23] = target: Neu5Ac(a2-8)Neu5Ac(a2-8)Neu5Ac(a2-3)[GalNAc(b1-4)]Gal(b1-4)Glc
Method in brief: as §1

[24] = target: Neu5Ac(a2-8)Neu5Gc(a2-3)Gal(b1-4)GlcNAc
Method in brief: as §1

[25] = target: Neu5Gc(a2-6)GalNAc
Method in brief: as §1

B1: PX14404-bvu-534-26-534 (Bacteroides vulgatus) (protein)
chain: EDPRGKLTPENFFSTQDELNMSIYALYQKVNLSQVYTNMQLPQWQGDDITTNPGSNKQPAAEMDKFAAANNNKGVKDAWNMHYAIVKAANLIIQGASKTPTTQDEINIALGQAKFWRAYAYFTLVRLWGPLPMNLDNVNDDYTKPLSPVEEVYGHIVQDLTEAEAVLPTGYSGSPRFLNGVNVYVTRQAAKSTLAAVYMAMAGWPMNKTEYYAKAAEKAKEVIEGVNRGEYEYKLDKDYKDVYAMSNNYNNETVLGINYSPFVDWAQDSELTSCNQFESLGGWGDAWGEIRFWKEFPDGPRKDATYDPKIRLKDGTLVDWWELKEDGTPVVPEHHPMFSIFSVNWDPASKVNTSAPYDYTKPASQNMCNDHRHRIIRYSEVLLWYAEAKARTGQTDELAFKCLNDVRERAGLEPLTGLSADDLAEAAYKEHGWEVAGYWVALVTRRADQFRMNRLKDTFKERAENTAVEVADGILVKESVEYTNRTWSDNLMYLPYPDMDSQKNPNLVR
- glycan array binding signal (z-score) [1]: 1.92
- glycan array binding signal (z-score) [2]: 1.24
- glycan array binding signal (z-score) [3]: -0.161
- glycan array binding signal (z-score) [4]: 2.67
- glycan array binding signal (z-score) [5]: 0.177
- glycan array binding signal (z-score) [6]: -0.891
- glycan array binding signal (z-score) [7]: -0.09
- glycan array binding signal (z-score) [8]: 0.576
- glycan array binding signal (z-score) [9]: -0.695
- glycan array binding signal (z-score) [10]: 0.228
- glycan array binding signal (z-score) [11]: 0.921
- glycan array binding signal (z-score) [12]: 3.23
- glycan array binding signal (z-score) [13]: 0.553
- glycan array binding signal (z-score) [14]: 0.608
- glycan array binding signal (z-score) [15]: -1.43
- glycan array binding signal (z-score) [16]: 0.634
- glycan array binding signal (z-score) [17]: -0.24
- glycan array binding signal (z-score) [18]: -0.206
- glycan array binding signal (z-score) [19]: 0.075
- glycan array binding signal (z-score) [20]: 0.144
- glycan array binding signal (z-score) [21]: -1.1
- glycan array binding signal (z-score) [22]: -0.51
- glycan array binding signal (z-score) [23]: 0.28
- glycan array binding signal (z-score) [24]: 12.9
- glycan array binding signal (z-score) [25]: 1.92
